The nature of assay [1]: NCI Yeast Anticancer Drug Screen. Data for the rad50 strain (AID 155).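 Note: 0% = growth of vehicle-only cultures of the same strain.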 Conditions: S. cerevisiae rad50 strain growth inhibition; at 50.0 µM; active compounds read high. In a few lines: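 Compounds were tested on a yeast strain with an engineered DNA damage repair alteration; the reported value is growth inhibition normalised to vehicle treatment.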
The nature of assay [2]: NCI Yeast Anticancer Drug Screen. Data for the mec2-1 strain (AID 157). The following applies: S. cerevisiae mec2-1 strain, at 50.0 µM, active compounds read high. In a few lines:
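Readout is yeast growth inhibition, normalised to vehicle-treated controls, in the mec2-1 strain exposed to compound.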

A short description of assay [3]: NCI Yeast Anticancer Drug Screen. Data for the sgs1 mgt1 strain (AID 161).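 Note: 0% = growth of cultures given vehicle only.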 Conditions: S. cerevisiae sgs1 mgt1 strain, at 50.0 µM, active compounds read high. In outline:
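Compounds are added to genetically altered yeast, and growth is compared with cultures given vehicle alone to give percent inhibition.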

Assay [4] is described as follows: NCI Yeast Anticancer Drug Screen. Data for the cln2 rad14 strain (AID 165).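 Note: 0% = growth equal to vehicle treated cultures.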 Conditions: S. cerevisiae cln2 rad14 strain, at 50.0 µM, active compounds read high. In a few lines: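 Relative to vehicle controls, growth inhibition of compound-treated cln2 rad14 yeast was recorded.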
Assay [5] can be described thus: NCI Yeast Anticancer Drug Screen. Data for the bub3 strain (AID 167). Conditions: S. cerevisiae bub3 mutant strain, at 50.0 µM, active compounds read high. In outline:
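Growth of a checkpoint-deficient yeast mutant is measured after compound exposure. Values represent inhibition relative to vehicle.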

Assay [6] can be described thus: NCI Yeast Anticancer Drug Screen. Data for the mlh1 rad18 strain (AID 175). The following applies: S. cerevisiae mlh1 rad18 strain growth inhibition; at 50.0 µM; active compounds read high. In a few lines: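 Test agents were incubated with a yeast strain of defined genotype (DNA damage repair defect). Inhibition of growth was derived by comparison with vehicle-exposed cultures.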

The record followed here is PubChem BioAssay (NCI).

Compounds without any hit were thinned out: in the full panel of roughly 79,000, 15% have a hit. Unmarked numbers belong to inactive results. Calls of active or inactive are those of the source. Cut-off read from the data, not from the text of the source: active = growth inhibition above about 70%; inactive = the rest.

For `COC1CC(NC(=O)C(F)(F)F)C(O)C(CNC(=O)C(F)(F)F)O1` (stereo not given), the growth inhibition in assay [1] was -32.5%; in assay [2] it was 17.2%; in assay [3], -3.55%; in assay [4], -14%; in assay [5], 16.1%; in assay [6], 19.4%.
As for `COC(=O)CCS(=O)(=O)Cc1ccccc1`, the growth inhibition in assay [1] is 0.95%; in assay [2], -1.3%; in assay [3] it was -6.95%; in assay [4], -7.9%; in assay [5], -1.65%; in assay [6], -0.5%.
Regarding `O=C(C=C(C(F)(F)F)C(F)(F)F)/C=C/c1ccccc1`, the growth inhibition in assay [1] is 99.5% (active); in assay [2] it was 99.7% (active); in assay [3], 99.5% (active); in assay [4], 99.5% (active); in assay [5], 99.3% (active); in assay [6] it was 99.4% (active).
As to `CS(=O)(=O)OCC(=O)NCCCCNC(=O)COS(C)(=O)=O`, the growth inhibition is -12.4% in assay [1]; 2.7% in assay [2]; 4.55% in assay [3]; -29.5% in assay [4]; 7.45% in assay [5]; 10.3% in assay [6].
As to `COc1ccc(/C=C/C(=O)C(C)(CN(C)C)CN(C)C)cc1`, the growth inhibition is 0.95% in assay [1]; -13.8% in assay [2]; 4.95% in assay [3]; 6.85% in assay [4]; -11.2% in assay [5]; 11.8% in assay [6].
Regarding `O=[N+]([O-])c1nc(-[n+]2ccccc2)[n-]c1Br`, the growth inhibition in assay [1] is 4.65%; in assay [2], -1.05%; in assay [3], -1.9%; in assay [4], -49.9%; in assay [5] it was 4.1%; in assay [6], 8.8%.
Regarding `O=C1CN(c2cccc(Cl)c2)C(=O)CN1/N=C/c1ccc(O)c(O)c1`, the growth inhibition in assay [1] was -29.1%; in assay [2] it was 0.15%; in assay [3] it was 3.45%; in assay [4], -6.95%; in assay [5] it was 46%; in assay [6] it was -8.9%.
Turning to `CCCC(=O)Nc1cn(COC)c(C(=O)N2C[C@@H]3C[C@]34C2=CC(=O)c2[nH]cc(C)c24)n1`, the growth inhibition in assay [1] is 28.2%; in assay [2] it was 20.4%; in assay [3], 34.4%; in assay [4], 14.2%; in assay [5] it was 26.2%; in assay [6], 50.8%.
In the case of `COC(=O)C1=C(\O)C[C@@]2(C)CC[C@@H](C(=O)OC)C2C/C=C\1C(=O)OC` (stereo not given in full), the growth inhibition was -4.75% in assay [1]; -6.25% in assay [2]; 0.05% in assay [3]; 11.1% in assay [4]; -8.6% in assay [5]; 34.8% in assay [6].
Regarding `CC(=O)N(C1CCCCC1)C1CCCCC1`, the growth inhibition in assay [1] was 30.2%; in assay [2], 20.6%; in assay [3] it was 13.4%; in assay [4] it was -2.05%; in assay [5] it was -2.2%; in assay [6], 45%.
Regarding `Cc1cc2nnc(-c3cccc([N+](=O)[O-])c3)n2c2nnnn12`, the growth inhibition is 25% in assay [1]; 31.1% in assay [2]; 21.6% in assay [3]; 66.7% in assay [4]; 37.8% in assay [5]; 36.7% in assay [6].
As for `Cc1ccc2c(c1)C(c1ccccc1)(c1ccccc1)OC2=O`, the growth inhibition in assay [1] was 17.6%; in assay [2], 11.9%; in assay [3], 6.75%; in assay [4], 7.95%; in assay [5], 11.4%; in assay [6], 20.4%.
For `CN(C)CCCC(O)c1cccc2ccccc12` (stereo not given), the growth inhibition in assay [1] was 25.4%; in assay [2], -12.6%; in assay [3], 10.7%; in assay [4], -4.65%; in assay [5] it was 0.8%; in assay [6] it was 24.4%.
As for `OCC1OC2OC(c3ccccc3)(c3ccc(OCc4ccccc4)nc3OCc3ccccc3)OC2C1O` (stereo not given), the growth inhibition in assay [1] was 25.9%; in assay [2], 2.6%; in assay [3], 0.6%; in assay [4], 14.8%; in assay [5] it was -10.4%; in assay [6], 2.8%.
As for `Clc1ccc(-c2nnc3n2NC(c2ccccc2)S3)c(Cl)c1` (stereo not given), the growth inhibition in assay [1] was 2.7%; in assay [2], -26%; in assay [3], -13.8%; in assay [4], 10.8%; in assay [5], -18.9%; in assay [6] it was -27.6%.
With `Cc1cc(C)c(SSc2c(C)cc(C)cc2C)c(C)c1`, the growth inhibition was -7.8% in assay [1]; -8.65% in assay [2]; -3.9% in assay [3]; -15.6% in assay [4]; 7.6% in assay [5]; -1.6% in assay [6].
Regarding `CCC(O)(c1ccccc1)c1ccccc1`, the growth inhibition in assay [1] was 1.7%; in assay [2], 3.5%; in assay [3], -5.65%; in assay [4] it was 4.15%; in assay [5], -19.8%; in assay [6], -4.8%.
Take `NC(=S)Nc1ccccc1-c1ccccc1`: the growth inhibition in assay [1] is 36.2%; in assay [2], 13.8%; in assay [3], 25%; in assay [4], -6.9%; in assay [5] it was 32.5%; in assay [6] it was 33.2%.
As for `CN(C)C(=O)C1C2CCC(C3CC32)C1C(=O)N(C)C` (stereo not given), the growth inhibition in assay [1] is 22.9%; in assay [2] it was 11.8%; in assay [3], 37.2%; in assay [4], 24.4%; in assay [5] it was 24.6%; in assay [6] it was 23.4%.
Regarding `COc1cc2c(cc1OC)C(C(CO)CO)N(CC(O)CCl)CC2` (stereo not given), the growth inhibition in assay [1] was -25.6%; in assay [2], -16.1%; in assay [3], -26%; in assay [4], -6.65%; in assay [5], -13.9%; in assay [6] it was -30.8%.
